# A549 viability = A549 cytotoxicity, counter-screen for Nrf2 inhibitors; A549 ARE-Fluc cells, CellTiter-Fluor viability, 18-24 h; Potency, µM (top dose mostly 46 µM), for the others: top-dose activity change, negative = cytotoxicity, hits mostly inhibitors; 390,000 tested, 0.16% active; AID 504648; also: potency is read from the fitted curve at half-maximal effect; % is scaled to controls: 0 for no effect and ±100 for the full control effect
#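 Cytotoxicity counterscreen: CellTiter-Fluor fluorescence was measured in A549 ARE_Fluc cells after 18-24 h of compound exposure in a concentration series. The subsequent BugLite luminescent read reports ARE-luciferase activity.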
# Nrf2 activator = activators of Nrf2 (ARE) signaling; AREc32 ARE-luciferase reporter (MCF7-derived line), luminescence, 24 h; AID 624171; Potency, µM (doses to about 46.1 µM), for the others: at the top dose activation, usual class: activators; 410,000 tested, 0.31% active; also: potency is read from the fitted curve at half-maximal effect; % of control where 0% means no effect; nearly all actives have a fitted effect of over 65% in size
#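 For detection, Steady-Glo was added and plates sat 30 min at RT; before that, AREc32_Fluc cells grown overnight in OPTI-MEM/5% FBS had been treated with 23 nL compound for 24 hr at 37 deg C.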
# mIDH1 inhibitor = human IDH1 R132H inhibition; IDH1-R132H enzyme, NADPH consumption, diaphorase/resazurin fluorescence; Potency, µM (series often up to 76.6 µM), without a hit: top-dose activity change, negative = inhibition, hits mostly inhibitors; 390,000 tested, 0.093% active; AID 602179; also: potency is read from the fitted curve at half-maximal effect; % is scaled to controls: 0 for no effect and ±100 for the full control effect; nearly all actives have a fitted effect of over 65% in size
# Target sequence (O75874 whole entry R132H, stated change not applied): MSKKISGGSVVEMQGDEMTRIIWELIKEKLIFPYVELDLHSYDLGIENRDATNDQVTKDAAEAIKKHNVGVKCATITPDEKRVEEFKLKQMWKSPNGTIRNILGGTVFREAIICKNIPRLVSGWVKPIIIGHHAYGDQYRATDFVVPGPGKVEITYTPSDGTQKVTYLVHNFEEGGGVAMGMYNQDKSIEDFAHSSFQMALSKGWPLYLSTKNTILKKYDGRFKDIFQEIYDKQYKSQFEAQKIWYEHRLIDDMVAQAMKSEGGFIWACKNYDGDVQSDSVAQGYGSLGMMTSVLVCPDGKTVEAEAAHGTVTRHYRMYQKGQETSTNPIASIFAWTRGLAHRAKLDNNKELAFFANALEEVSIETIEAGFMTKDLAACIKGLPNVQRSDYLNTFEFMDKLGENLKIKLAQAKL
#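 IDH1-R132H (0.5 ug/mL) preincubated 30 min with compound, then NADPH (0.016 mM) and alpha-KG (2 mM) added; 80 min at RT, pH 7.5. Remaining NADPH coupled via diaphorase/resazurin to fluorescence (540/590 nm); concentration-response curves normalized to no-enzyme control.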
# Apoferritin bind = binds horse apoferritin like a general anesthetic; AID 485281; apoferritin/1-aminoanthracene competitive binding, fluorescence; 350,000 tested, 0.074% active; P02791; Potency, µM (top dose mostly 77.5 µM), for the others: at the top dose activity change, negative = displacement, hits mostly inhibitors; also: potency is read from the fitted curve at half-maximal effect; % is scaled to controls: 0 for no effect and ±100 for the full control effect; nearly all actives have a fitted effect of over 20% in size
#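 10 uM apoferritin + 50% sat. 1-AMA, PBS; cpd 10 min RT; Ex380/Em535 endpoint; normalized to free probe vs complex; 4-param Hill fit; propofol titration as pos. ctrl.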
# Nrf2 inh = blocks Nrf2 signaling; A549 ARE-Fluc reporter, luciferase luminescence, 18-24 h; Potency, µM (titrated, usually from 46 µM), for inactives: at the highest dose activity change, negative = inhibition, actives largely listed as inhibitors; 360,000 tested, 2.1% active; AID 504444; also: potency is read from the fitted curve at half-maximal effect; % is scaled to controls: 0 for no effect and ±100 for the full control effect; nearly all actives have a fitted effect of over 60% in size
#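 Two sequential reads on A549 ARE_Fluc cells exposed to compound for 18-24 h: a CellTiter-Fluor fluorescence read for viability, then a luciferase luminescence read for Nrf2/ARE activity.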
# Giardia kill = kills Giardia lamblia | Giardia lamblia trophozoite viability | activity change, % at 7.66 µM, hits read low | 340,000 tested, 0.15% active | AID 540267; in the data active = activity change below about -80%; inconclusive = between about -30% and that limit;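 also: parasites exposed to compound for two days anaerobically before the ATP read; % is scaled to controls: 0 for no effect and ±100 for the full control effect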
#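 Trophozoites 100 cells/well + cpd; 48 hrs, 37 deg C, anaerobic. ATPLite 1-Step added, 15-30 min RT, luminescence read (ATP-based viability).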
# Resorufin autofl = autofluorescence interference, mutant IDH1 hit counter-screen. shares compounds with mIDH1 inhibitor. Resorufin detection reagent fluorescence interference, cell-free. inhibition of signal, % at 51.2 µM. 750 tested, under 10 active. AID 623980;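 also: 0% = wells with normal resorufin and full inhibition = wells lacking resorufin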
# WT IDH1 inh = inhibits human wild-type IDH1, mutant selectivity check | shares compounds with mIDH1 inhibitor | WT IDH1 enzyme, NADPH diaphorase/resazurin fluorescence | Potency, µM (series often up to 115 µM), without a hit: at the top dose activity change, negative = inhibition, hits mostly inhibitors | 750 tested, 9% active | AID 623995;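 also: potency is read from the fitted curve at half-maximal effect; 0% = full WT IDH1 enzyme control and full inhibition = no enzyme wells; nearly all actives have a fitted effect of over 55% in size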
# Target sequence (O75874 whole entry, looked up): as the sequence (O75874 whole entry R132H, stated change not applied) above, with H132R counted along it
# IDH1 R132H conf = confirmation of human mutant IDH1 inhibitors; IDH1 R132H enzyme, NADPH diaphorase/resazurin fluorescence; shares compounds with mIDH1 inhibitor; 750 tested, 83% active; Potency, µM (highest dose often 76.6 µM), for inactives: at the highest dose activity change, negative = inhibition, usual class: inhibitors; also: potency is read from the fitted curve at half-maximal effect; nearly all actives have a fitted effect of over 50% in size
# * marks the source's active call; other numbers are inactive results; ? = inconclusive; . = not tested or not shown. A selection: hits, their analogues and other compounds. The true share with any hit is near 2.3%. Unless noted, calls follow the shape of the dose curve; as a rule, active = well fitted curve in the direction sought with a large enough effect; inconclusive = small, poorly fitted or top-dose-only effect, or another doubt; inactive = no such curve, though single readings can be large; an effect the other way counts as inactive or inconclusive.
SMILES,A549 viability,Nrf2 activator,mIDH1 inhibitor,Apoferritin bind,Nrf2 inh,Giardia kill,Resorufin autofl,WT IDH1 inh,IDH1 R132H conf
Cc1cccc(/C=C/C(=O)c2ccc([N+](=O)[O-])o2)c1,?,?,4.5µM*,.,?,?,1,22µM*,2µM*
COc1ccc(C)cc1NC(=O)CN1c2ccccc2S(=O)(=O)c2ccccc21,6%,-1%,23%,-16%,-17%,.,.,.,.
C=CCSC1=C(C#N)C(c2ccccc2OCC)C(C#N)C(=O)N1 (stereo unspecified),2%,0%,?,-10%,10%,11,2,56%,45µM*
COc1cc(Cl)c(C)cc1NC(=O)c1ccc2c(SCC(=O)O)c3c(nc2c1)CCCC3,-3%,0%,?,-3%,-3%,19,5,?,28µM*
CCOC(=O)CSC1=NC(=O)/C(=C/c2ccc(OC)cc2)S1,?,9%,52µM*,-9%,6%,8,2,?,45µM*
O=S(=O)(Nc1cccc(-c2ccc(N3CCOCC3)nn2)c1)c1ccc(F)c(C(F)(F)F)c1,11%,6%,-4%,?,.,.,.,.,.
COc1cc(NC(=O)CC(C)n2nc(C)cc2C)cc(OC)c1 (stereo unspecified),3%,-1%,-10%,2%,14%,.,.,.,.
Cc1ccc(N(C(=O)c2snc(C(N)=O)c2N)C(C(=O)NC2CCCC2)c2ccco2)cc1 (stereo unspecified),12%,4%,?,-17%,-6%,-15,7,-1%,28µM*
CCc1ccc(NC(=O)CN2C(=O)C3CCCN3c3ccc(S(=O)(=O)N(CC)CC)cc32)cc1 (stereo unspecified),4%,5%,45µM*,?,14%,.,-5,-4%,28µM*
CCOC(=O)c1ccc(N2C(=O)c3n[nH]c(-c4ccco4)c3C2c2ccc(O)c(OC)c2)cc1 (stereo unspecified),3%,13%,?,58%,?,.,3,-7%,20µM*
COc1cc(NC(=O)c2ccccc2)c(OC)cc1Cl,-1%,16%,2%,-13%,-4%,-1,.,.,.
c1cn2cc(-c3ccc4c(c3)OCO4)nc2s1,3%,-1%,23µM*,-20%,?,-23,-4,141%,50µM*
O=S(=O)(c1ccccc1C(F)(F)F)N1CCN(S(=O)(=O)c2ccccc2C(F)(F)F)CC1,5%,-1%,1%,-6%,8%,-2,.,.,.
CC1CCc2c(sc3nc(C(C)(C)C)nc(N4CCN(C(=O)CCl)CC4)c23)C1 (stereo unspecified),2%,8%,41µM*,-3%,-11%,14,-4,45µM*,3.2µM*
Cc1sc2ncnc(N(C)Cc3ccco3)c2c1C,-4%,15%,8%,-9%,?,-14,.,.,.
O=C(O)c1cccc(S(=O)(=O)N2CCN(S(=O)(=O)c3ccc4c(c3)OCCO4)CC2)c1,-3%,.,.,.,3%,.,.,.,.
Cc1cc(=O)[nH]c(SCC(=O)Nc2ncc(S(=O)(=O)c3ccc([N+](=O)[O-])cc3)s2)n1,-7%,20%,?,-15%,-22%,-14,4,?,-17%
